# Hits are enriched below; roughly 2.5% of the tested compounds scored in any of these assays.
# Rce1 inhib: blocks yeast Ras-converting enzyme. calls only. Q03530. AID 2563. yeast membranes, quenched prenylated peptide cleavage fluorescence. 0.27% of 290,000 active;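 active = fall in fluorescence gain of 50% or more versus controls, with final raw signal at or below 3038400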;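 note: plate controls were neutral control wells for no effect and wells lacking membranes for full effect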
# MEKK2 WT-MEK5: raises or lowers MEK5 binding to wildtype human MEKK2 PB1 domain; bead flow cytometry, Alexa488-MEK5 binding to MEKK2 WT; actives lie on both sides; binding response (% of control), % at 10 µM; 1.1% of 290,000 active; AID 1531; in the data active = binding response below about 67% or above about 130%
# UBC13 polyUb: blocks human UBC13 polyubiquitin chain formation; TR-FRET; 0.47% of 330,000 active; inhibition, % at 20 µM; in the data active = inhibition above about 45%, passing the limit was not always enough
# MEKK3 PB1 HTS: modulators (inhibitors or enhancers) of MEK5 binding to human MEKK3 PB1 domain. Q99759. bead-based flow cytometry, Alexa488-MEK5 binding to MEKK3; actives lie on both sides; 0 = blocked by unlabeled MEK5, 100 = vehicle. binding response (% of control), % at 10 µM. 1.4% of 290,000 active. AID 1529;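 active = binding response more than 3 SD above or below the average of its plate-row segment, actives on both sides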;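 note: Alexa488 bead fluorescence after subtracting the streptavidin-only scavenger bead signal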
# Target sequence (Q99759 whole entry, looked up, the tested form may be a part): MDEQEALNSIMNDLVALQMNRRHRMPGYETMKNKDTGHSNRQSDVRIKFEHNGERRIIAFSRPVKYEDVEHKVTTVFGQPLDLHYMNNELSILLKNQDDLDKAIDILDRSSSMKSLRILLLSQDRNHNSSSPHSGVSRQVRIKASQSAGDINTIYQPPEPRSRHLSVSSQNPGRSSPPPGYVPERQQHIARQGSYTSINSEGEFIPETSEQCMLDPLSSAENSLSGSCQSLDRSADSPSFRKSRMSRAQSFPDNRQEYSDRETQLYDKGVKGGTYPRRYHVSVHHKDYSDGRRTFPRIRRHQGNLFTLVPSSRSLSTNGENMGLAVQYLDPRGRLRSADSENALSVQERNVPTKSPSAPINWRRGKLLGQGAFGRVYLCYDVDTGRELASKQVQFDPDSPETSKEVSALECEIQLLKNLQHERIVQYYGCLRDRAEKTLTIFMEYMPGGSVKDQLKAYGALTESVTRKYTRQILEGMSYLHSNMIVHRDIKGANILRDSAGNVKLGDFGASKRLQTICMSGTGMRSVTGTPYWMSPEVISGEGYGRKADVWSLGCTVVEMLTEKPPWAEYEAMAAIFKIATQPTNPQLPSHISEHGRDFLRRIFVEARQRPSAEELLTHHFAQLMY
# MEKK2mut PB1 HTS: signal of MEK5 binding to mutant human MEKK2 PB1 domain; AID 1530; bead flow cytometry, Alexa488-MEK5 binding to MEKK2 mutant; 0.35% of 290,000 active; percent response, % at 10 µM; in the data active = percent response above about 24%, passing the limit was not always enough
# MEKK2wt confirm: raises or lowers MEK5 binding to wildtype human MEKK2, retest | AID 1892 | 2.4% of 5,900 active | shares compounds with MEKK3 PB1 HTS | binding response (% of control), % at 10 µM | bead flow cytometry, Alexa488-MEK5 binding to MEKK2 WT; actives lie on both sides; in the data active = binding response below about 16% or above about 210%; inactive = in between
# MEKK2mut-MEK5: signal of MEK5 binding to mutant human MEKK2, retest. shares compounds with MEKK3 PB1 HTS. bead flow cytometry, Alexa488-MEK5 binding to MEKK2 mutant. percent response, % at 10 µM. 2% of 5,900 active. AID 1893; in the data active = percent response mostly above about 71%, no sharp cut-off; inactive = mostly below about 38%;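 note: higher means compound restores mutant binding toward wildtype level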
# MEKK3-MEK5 inh: confirmation of inhibitors of MEK5 binding to human MEKK3 | bead flow cytometry, Alexa488-MEK5 binding to MEKK3; active compounds read low | shares compounds with MEKK3 PB1 HTS | AID 1894 | binding response (% of control), % at 10 µM | 1.8% of 5,900 active;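 active = binding response below 72% of control, or above a set upper limit, though filed actives all read lower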;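 note: 100% = DMSO only wells and 0% = binding blocked by excess unlabeled MEK5; lower values mean stronger disruption of MEK5 binding to MEKK3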
# Starred values were filed as active, the others as inactive; i = inactive; nt = no result given; [ ] = another dose, or the depositor's remark.
SMILES,Rce1 inhib,MEKK2 WT-MEK5,UBC13 polyUb,MEKK3 PB1 HTS,MEKK2mut PB1 HTS,MEKK2wt confirm,MEKK2mut-MEK5,MEKK3-MEK5 inh
Cc1ccccc1C1NC(c2ccccc2C)C(C)C(=O)C1C (stereo unspecified),i,105.0,4.6,107.0,4.0,nt,nt,nt
CCOC(=O)c1ccc(NC(=S)NC(=O)C2CCCC2)cc1,i,99.0,-4.3,100.0,-3.0,nt,nt,nt
N#C/C(=C\c1ccc(OCc2ccccc2)cc1)C(N)=O,i,114.0,-9.4,131.0*,1.0,93.0,-2.0,93.0
COc1ccc(CNC(=O)COC(=O)c2ccc(S(=O)(=O)N3CCCCC3)cc2)cc1,nt,nt,-6.9,nt,nt,nt,nt,nt
C/C(=C/C(=O)N1CCc2ccccc21)C(=O)O,i,117.0,5.1,145.0*,4.0,98.0,2.0,101.0
CCCOC(=O)c1ccc(NC(=O)c2cc(OC)c(OC)c(OC)c2Br)cc1,i,103.0,0.1,102.0,-1.0,nt,nt,nt
CON1C(=O)C(=O)N(OC)C(C)(C)C1(C)C,i,116.0,-7.2,96.0,6.0,nt,nt,nt
CCCN1CNC(=S)N(Cc2ccccc2)C1,i,98.0,4.4,98.0,0.0,nt,nt,nt
Cc1ccc(SCc2cc(=O)[nH]c(/N=C(\N)Nc3cccc4ccccc34)n2)cc1,i,108.0,-28.9,137.0*,0.0,101.0,-7.0,104.0
Cc1nn(CC(=O)N2CCOCC2)c(=O)c2nn(-c3ccccc3)c(C)c12,i,98.0,-6.2,101.0,-6.0,nt,nt,nt
Cn1c(=O)c(NCCc2ccccc2)c2c3c(cccc31)C(=O)c1ccccc1-2,i,62.0*[inhibitor],-191.3,85.0,-16.0,85.0,-9.0,100.0
Cc1ccc2[nH]c(=O)c(CN(C(=O)c3cccc([N+](=O)[O-])c3)C(C)C)cc2c1,i,102.0,14.4,100.0,3.0,nt,nt,nt
CN(C)CCCN(C(=O)c1ccc2ccccc2c1)c1nc2cc3c(cc2s1)OCO3,i,142.0*,31.6,106.0,24.0*,140.0,19.0,104.0
COC(=O)C(C)N(C#N)c1nc(C)cc(C)n1 (stereo unspecified),i,117.0,1.1,131.0*,7.0,107.0,6.0,104.0
COc1ccc(OC)c(S(=O)(=O)Nc2cc(C)on2)c1,i,105.0,-9.1,100.0,8.0,nt,nt,nt
N=c1c2c(-c3ccccc3)c(-c3ccccc3)n(Cc3ccco3)c2ncn1CCCn1ccnc1,i,111.0,nt,103.0,2.0,nt,nt,nt
COc1ccc(N2C(=O)CC(Sc3ncn[nH]3)C2=O)c(OC)c1 (stereo unspecified),i,116.0,-1.6,122.0*,11.0,102.0,-2.0,101.0
Cc1ccnc(NS(=O)(=O)c2ccc(NC(=O)c3ccc(Br)o3)cc2)n1,i,118.0,-4.9,130.0*,1.0,97.0,-9.0,97.0
CCCc1cc(=O)[nH]c(SCc2cc(C(=O)OC)c(C)o2)n1,i,3.0*[inhibitor],-5.4,2.0*[inhibitor],-16.0,99.0,-2.0,101.0
CCOC(=O)COc1ccc(S(=O)(=O)N2CCN(c3ccccc3)CC2)cc1,i,103.0,-15.1,108.0,4.0,nt,nt,nt
COc1cc(C(=S)N2CCOCC2)cc(OC)c1O,i,57.0,0.4,42.0*[inhibitor],-17.0,109.0,15.0,107.0
CCCCNCC(=O)Nc1ccc(NC(=O)CNCCCC)cc1,i,144.0*,0.9,113.0,27.0*,124.0,12.0,100.0
O=c1[nH]ncc(N/N=C\c2cccnc2)c1Cl,i,100.0,2.0,99.0,4.0,nt,nt,nt
Oc1ccc(/C=C/c2ccc3ccccc3n2)cc1,i,97.0,-2.5,100.0,-6.0,nt,nt,nt
CCN1CCc2nc(NC(=O)CC(c3ccccc3)c3ccccc3)sc2C1,i,183.0*,25.6,109.0,44.0*,194.0,51.0,110.0
SMILES,Rce1 inhib,MEKK2 WT-MEK5,UBC13 polyUb,MEKK3 PB1 HTS,MEKK2mut PB1 HTS,MEKK2wt confirm,MEKK2mut-MEK5,MEKK3-MEK5 inh
CC1=CC(C)(C)n2c(O)c(N=N)c3c(C)c(C)cc1c32,i,81.0,17.8,75.0,-26.0,nt,nt,nt
O=[N+]([O-])c1ccc(-c2ccc(/C=N/Nc3nc(N4CCCCC4)nc(N4CCCCC4)n3)o2)cc1,nt,101.0,-53.2,98.0,99.0*,99.0,-4.0,103.0
CC(C)C(C(=O)Nc1ccc(N2CCOCC2)cc1)N1C(=O)c2ccccc2C1=O (stereo unspecified),i,-2.0*[inhibitor],2.7,2.0*[inhibitor],-25.0,107.0,7.0,103.0
COc1ccc(F)cc1S(=O)(=O)NCc1ccccc1,i,93.0,8.1,72.0*[inhibitor],0.0,100.0,-6.0,101.0
CC(C)C(=O)Nc1cccc(-c2csc(-c3ccccc3)n2)c1,i,110.0,-5.2,139.0*,0.0,95.0,-1.0,103.0
COC(=O)[C@@H](NCc1cccc(CN[C@H](C(=O)OC)c2ccccc2)c1)c1ccccc1,i,163.0*,-2.7,107.0,8.0,91.0,-7.0,93.0
CCC(C)NC(=O)Nc1ccc(F)c(Cl)c1 (stereo unspecified),i,105.0,-1.8,100.0,4.0,nt,nt,nt
COc1ccc(C(=S)N2CCOCC2)cc1OS(=O)(=O)c1ccc(Br)cc1,nt,108.0,-4.9,107.0,7.0,nt,nt,nt
Nc1nc(Cl)cc(N2CCC(c3cc(-c4ccc(Cl)cc4)n[nH]3)CC2)n1,i,106.0,40.3,105.0,6.0,nt,nt,nt
CN(CCO)c1cc(N2CCC3(CC2)OCCO3)c2nonc2c1[N+](=O)[O-],i,105.0,-44.5,74.0*[inhibitor],-1.0,98.0,-2.0,100.0
Nc1ccc2nc(-c3cccnc3)[nH]c2c1,i,102.0,-14.2,112.0,0.0,nt,nt,nt
CN(CCCN1c2ccccc2CCc2ccccc21)CC(=O)c1ccc(Cl)cc1,i,165.0*,39.1,107.0,18.0,130.0,16.0,96.0
Cc1cc(NC(=O)c2coc(=O)c(Br)c2)ccc1C(C)C,i,69.0,0.5,92.0,-12.0,nt,nt,nt
Cc1ccc(NC(=S)NCc2ccc(Cl)cc2)c(OC(F)F)c1,i,101.0,3.6,102.0,-1.0,nt,nt,nt
Fc1cccc(NC(=S)NCc2cccnc2)c1,i,106.0,-8.7,104.0,13.0,nt,nt,nt
CC1(C)Cc2nc(N3CCCC3)c(C#N)cc2CO1,i,117.0,4.8,129.0*,2.0,99.0,-7.0,101.0
O=c1[nH]c2ccc(NC(=S)Nc3ccccc3)cc2[nH]1,i,99.0,-3.3,98.0,3.0,nt,nt,nt
Cc1c(Cc2ccc3c(c2)OCO3)sc(NC(=O)c2ccccc2)c1C(N)=O,i,81.0,4.9,75.0*[inhibitor],-7.0,97.0,-1.0,100.0
Cc1ccc(Cl)cc1N1CCN(C(=O)Cc2cn(C)c3ccccc23)CC1,i,117.0,6.1,130.0*,5.0,106.0,4.0,107.0
Cc1ccc(S(=O)(=O)N2CCCCC2)cc1NC(=O)c1cnccn1,nt,nt,0.2,nt,nt,nt,nt,nt
CN(C)N=Nc1nc2c(c(=O)n(C)c(=O)n2C)n1CC1CO1 (stereo unspecified),i,99.0,-4.1,101.0,2.0,nt,nt,nt
COc1ccc(CCNC(=O)CSCC(=O)Nc2cc(S(C)(=O)=O)ccc2Cl)cc1,nt,nt,-3.3,nt,nt,nt,nt,nt
